Screening results deposited in PubChem BioAssay by several laboratories.
This is a sample that favours compounds with a hit; in the whole collection about 6.6% have one here.
MPTP block: inhibitors of mitochondrial permeability transition pore | AID 602449 | isolated mouse mitochondria, Ca2+ swelling absorbance, 30 min | inhibition, % at 10 µM | actives 1.4% (n = 360,000);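 active = inhibition of 50% or more, scaled per plate between neutral and stimulator controls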
Gli-Sufu block: antagonists of Gli-Sufu signaling. actives 0.74% (n = 340,000). Sufu-KO-LIGHT fibroblasts, Gli luciferase reporter luminescence. inhibition, % at 5 µM;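 active = inhibition above about 55%, limit read from the data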
CSC inhib: blocks cancer stem cells; actives 1.1% (n = 300,000); cancer stem cell-like cells viability, luminescence; inhibition, % at 7.5 µM; in the data active = inhibition above about 75%; tested in HMLE shEcad cells
Mdm2-MdmX inh: human Mdm2/MdmX binding inhibition | SaOS-2 split-luciferase Mdm2/MdmX complementation, luminescence | inhibition, % at 8 µM | actives 3% (n = 330,000) | AID 485346;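 active = inhibition of at least 50% at 8 µM in the primary screen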
Beta apoptosis: beta cell apoptosis inhibition; INS-1E cytokine-induced death, ATP luminescence, 48 h; percent of positive-control rescue, neutral wells zero; protection from apoptosis, % (test concentration not listed); actives 0.8% (n = 300,000);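 active = Every replicate reaches about 75%, or at least half do and their mean reaches it too, limit read from the data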;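 note: higher means more ATP so stronger rescue from cytokine killing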
NR3A LBD binder: modulates the human NR3A ligand-binding domain; NR3A LBD differential scanning fluorimetry, Tm shift; 0% = protein alone, 100% = glycine-bound protein; Tm shift relative to glycine control, % at 25 µM; actives 2.5% (n = 340,000); AID 1259313;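 active = melting temperature shift of at least 10% of the positive control shift, at one fixed dose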
Mdm2-MdmX conf: human Mdm2/MdmX binding inhibition, confirmed; shares compounds with Mdm2-MdmX inh; luminescent assay; inhibition, % at 8 µM; actives 55% (n = 10,000); AID 489028; in the data active = inhibition above about 40%
FLuc counter: full-length luciferase inhibition in Mdm2/MdmX counter-screen; shares compounds with Mdm2-MdmX inh; SaOS-2 full-length luciferase counterscreen, luminescence; inhibition, % at 8 µM; actives 77% (n = 6,200);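 active = mean inhibition at 8 µM reaching about 37%, which flags the compound as non-specific, limit read from the data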;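 note: p53-null SaOS-2 cells with luciferase driven by a doxycycline-inducible promoter; compound on cells about two nights before reading with doxycycline added after day one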
Large screens that a line does not name were inactive (follow-up assays come after a bar, where shown).

Clc1ccc(C[n+]2c(-c3ccccc3)cc(-c3ccccc3)cc2-c2ccccc2)cc1	Gli-Sufu block 70.0, Mdm2-MdmX inh 89.9, Beta apoptosis 122.4 | Mdm2-MdmX conf 83.8 | FLuc counter inactive
CN(C)P1(=O)N(C)CCN1C	none (no result: Gli-Sufu block, CSC inhib, Mdm2-MdmX inh, Beta apoptosis, NR3A LBD binder)
CC1=NCCc2c1[nH]c1cc(O)ccc21	none
O=[N+]([O-])c1ccc(NC2CCN(Cc3ccccc3)CC2)c2ccncc12	Mdm2-MdmX inh 63.9 | Mdm2-MdmX conf inactive
COc1cc(C)c(CNCCc2c[nH]c3ccccc23)cc1C	Mdm2-MdmX inh 64.3 | Mdm2-MdmX conf inactive
CCOC(=O)c1sc(/N=C/c2c(O)n(-c3ccccc3)c(=O)[nH]c2=O)c(C#N)c1C	none
CC[C@@]1(O)C(=O)OCc2c1cc1n(c2=O)Cc2cc3c(NC(=O)CN)cccc3nc2-1	CSC inhib 108.3, Mdm2-MdmX inh 83.7 | Mdm2-MdmX conf 78.8 | FLuc counter 56.9
CN[C@@H]1C[C@@H](c2ccc(Cl)c(Cl)c2)c2ccccc21	Mdm2-MdmX inh 82.2 (no result: MPTP block, Gli-Sufu block, NR3A LBD binder) | Mdm2-MdmX conf inactive
COc1ccc2c(c1)C13CCCC[C@@H]1C(C2)N(C)CC3 (stereo partly drawn)	Mdm2-MdmX inh 50.6 | Mdm2-MdmX conf inactive
CC(=O)OC1CC(OC2C(O)CC(OC3C(O)CC(OC4CCC5(C)C(CCC6C5CCC5(C)C(C7=CC(=O)OC7)CCC65O)C4)OC3C)OC2C)OC(C)C1OC1OC(CO)C(O)C(O)C1O (stereo not drawn)	none (no result: CSC inhib, Mdm2-MdmX inh, Beta apoptosis)
COc1ccccc1OP(=O)(Nc1cccnc1)Oc1ccccc1OC	Mdm2-MdmX inh 50.7 (no result: CSC inhib, Beta apoptosis) | Mdm2-MdmX conf 48.1 | FLuc counter 74.4
N=c1c2c(n(Cc3ccc(Cl)cc3Cl)c3c1CCC3)CCCC2	Mdm2-MdmX inh 82.2, Beta apoptosis 120.9 | Mdm2-MdmX conf inactive | FLuc counter 58.9
FC(F)(F)c1cccc(NC2=NCCS2)c1	none (no result: Gli-Sufu block, CSC inhib, Mdm2-MdmX inh, Beta apoptosis, NR3A LBD binder)
c1ccc2c(N3CCNCC3)nsc2c1	Mdm2-MdmX inh 52.6 | Mdm2-MdmX conf 64.5 | FLuc counter inactive
CN1C2CNC(=O)CC1C1CCC2C1 (stereo not drawn)	none (no result: Gli-Sufu block, CSC inhib, Mdm2-MdmX inh, Beta apoptosis, NR3A LBD binder)
COc1ccc(CNCCc2c[nH]c3ccccc23)c(OC)c1C	none
Cc1cc(OC(C)C(=O)N[C@H](C(=O)O)c2ccccc2)c2c3c(c(=O)oc2c1)CCC3 (stereo partly drawn)	none
CCOP(=O)(Cc1cc(C(=O)CC)c(C)o1)OCC	none
C1=NCCc2c1[nH]c1ccccc21	Mdm2-MdmX inh 52.4 (no result: Beta apoptosis) | Mdm2-MdmX conf inactive
O=[N+]([O-])c1ccc(NC2CCCC2)c2ccncc12	none
COP(=O)(NC(=O)C(Cl)(Cl)Cl)OC	none
CC(Cc1ccccc1)N1C(=O)c2ccccc2C1=O (stereo not drawn)	none
Cc1cc(=O)[nH]c(CCl)n1	none
CCn1c(NN=O)nc2ccccc21	Gli-Sufu block 70.1, Mdm2-MdmX inh 77.5, Beta apoptosis 98.7 | Mdm2-MdmX conf 71.9 | FLuc counter inactive
COC(=O)C(Cc1ccc(N(CCCl)CCCl)cc1)N=Cc1ccccc1O (stereo not drawn)	Gli-Sufu block 63.8, CSC inhib 83.0, Mdm2-MdmX inh 92.7, Beta apoptosis 105.9 | Mdm2-MdmX conf 83.1 | FLuc counter 59.2
S=C=Nc1cccc(C2(N3CCCCC3)CCCCC2)c1	Mdm2-MdmX inh 69.3 | Mdm2-MdmX conf inactive
CC1CN=C(Nc2ccc(F)c(Cl)c2)S1 (stereo not drawn)	none
CC(C)(C)c1nc(N2CCN(C(=O)c3ccco3)CC2)c2nnn(Cc3ccccc3Cl)c2n1	CSC inhib 119.0, Mdm2-MdmX inh 57.4 | Mdm2-MdmX conf inactive
Cc1ccc(-n2c(O)c(/C=C/C=Nc3ccccc3)c(=O)[nH]c2=O)cc1	none (no result: CSC inhib, Beta apoptosis)
CCOC(=O)c1cccc(C2=C(CNC(=O)c3cccnc3)[C@H]3CC[C@@H](C2)N3Cc2ccccc2)c1	none (no result: Gli-Sufu block, CSC inhib, Mdm2-MdmX inh, Beta apoptosis, NR3A LBD binder)
O=CC(Cl)P(=O)(N1CCOCC1)N1CCOCC1 (stereo not drawn)	none
CC1(C)CC(CCNCc2ccc3c(c2)OCO3)(Cc2ccccc2)CCO1 (stereo not drawn)	none
O=[N+]([O-])c1ccc(C(=Nc2ccccc2)N2CC2)cc1	none (no result: CSC inhib, Mdm2-MdmX inh, Beta apoptosis)
Cc1ccc(OC(=O)N(C)C[C@H]2OCc3cnnn3CCCC(=O)N([C@@H](C)CO)C[C@H]2C)cc1	none (no result: Gli-Sufu block, CSC inhib, Mdm2-MdmX inh, Beta apoptosis, NR3A LBD binder)
C=C(C=O)CC1CC(O)[C@]2(C)OC3CC4OC5C[C@]6(C)O[C@]7(C)CCC8OC9C[C@]%10(C)OC%11C(C)=CC(=O)OC%11CC%10OC9C[C@@H](C)C8OC7CC6O[C@]5(C)CC5OC5C4OC3CC2O1 (stereo partly drawn)	Gli-Sufu block 74.9, Mdm2-MdmX inh 98.9, Beta apoptosis 100.6 | Mdm2-MdmX conf 100.0 | FLuc counter inactive
O=C(CN1CCN(c2ccccc2F)CC1)Nc1cccnc1Cl	none
Nc1ncnc2c1ccn2[C@@H]1O[C@H](CO)[C@@H](O)[C@H]1O	Mdm2-MdmX inh 100.3 (no result: Beta apoptosis) | Mdm2-MdmX conf 100.2 | FLuc counter 50.1
Brc1ccc2c(c1)C(OC1CN3CCC1CC3)c1ccccc1CS2 (stereo not drawn)	Mdm2-MdmX inh 80.2 | Mdm2-MdmX conf 66.8 | FLuc counter inactive
c1cc2c(cc1NC1=NCCO1)CCCC2	none (no result: CSC inhib, Mdm2-MdmX inh, Beta apoptosis)
O=[N+]([O-])c1cc(F)c(N2CCCCCC2)cc1N1CCNCC1	Mdm2-MdmX inh 52.3 | Mdm2-MdmX conf inactive
C[C@@H]1O[C@@H](O[C@H]2C[C@@H](O)[C@]3(CO)[C@H]4[C@H](O)C[C@]5(C)[C@@H](C6COC(=O)C6)CC[C@]5(O)[C@@H]4CC[C@]3(O)C2)[C@H](O)[C@H](O)[C@H]1O (stereo partly drawn)	CSC inhib 82.0, Mdm2-MdmX inh 57.7 | Mdm2-MdmX conf 67.4 | FLuc counter inactive
NC(N)=N/N=C/c1cn(-c2ccccc2)nc1-c1cccs1	Mdm2-MdmX inh 99.5, Beta apoptosis 104.9 | Mdm2-MdmX conf 94.0 | FLuc counter 57.4
Fc1ccc(C[n+]2c(-c3ccccc3)cc(-c3ccccc3)cc2-c2ccccc2)cc1	Mdm2-MdmX inh 88.5, Beta apoptosis 128.5 (no result: MPTP block) | Mdm2-MdmX conf 68.8 | FLuc counter 38.0
CCC1C=CC=CC[C@H](C)[C@@H](O)[C@](C)(O)C(=O)[C@@H](C)[C@H](O)[C@@H](C)C(=O)[C@H](C)[C@@H](O)[C@H](C)C=CC(=O)OC2[C@@H](C)C(CC1)OC1(CC[C@@H](C)C(C[C@H](C)O)O1)[C@@H]2C (stereo partly drawn)	CSC inhib 99.0, Mdm2-MdmX inh 100.4, Beta apoptosis 103.9 (no result: MPTP block, Gli-Sufu block, NR3A LBD binder) | Mdm2-MdmX conf 55.8 | FLuc counter 49.6
CC1OC(OC2CC(O)C3(CO)C4C(O)CC5(C)C(C6=CC(=O)OC6)CCC5(O)C4CCC3(O)C2)C(O)C(O)C1O (stereo not drawn)	none (no result: MPTP block, CSC inhib, Mdm2-MdmX inh, Beta apoptosis)
COC(=O)C1=C(c2cc3ccccc3s2)C[C@@H]2CC[C@H]1N2C(=O)N1CCOCC1	Mdm2-MdmX inh 54.8 | Mdm2-MdmX conf 55.0 | FLuc counter 55.5
